# High-throughput results: PubChem, National Center for Advancing Translational Sciences (NCATS)
# FLuc inh = Firefly luciferase inhibition profiling of diverse chemical library using quantitative high-throughput screening; Luciferin 4-monooxygenase (Photinus pyralis), P08659; purified P. pyralis luciferase, luminescence, biochemical; Potency, µM (titrated, usually from 115 µM), actives largely listed as inhibitors; 76,000 compounds, 2.5% hits; AID 1347043, 2019; further: nearly all actives have a fitted effect of over 65% in size
#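 Luminescence read by CCD imager after adding enzyme (10nM final) to wells holding compound, titrated in qHTS. Substrates 10uM each D-luciferin and ATP; buffer 50mM Tris acetate pH 7.5, 10mM Mg acetate, Tween-20, BSA.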
# 3T3 cytotox = Cytotoxic Profiling in NIH 3T3 Cell Line of Diverse Libraries Using Quantitative High-Throughput Screening. NIH 3T3 viability, CellTiter-Glo ATP luminescence, 48-72 h. Potency, µM (highest dose often 96.7 µM), for the others: at the highest dose activity change, negative = cytotoxicity, actives largely listed as inhibitors. 94,000 compounds, 4.3% hits. AID 1345082, 2018; further: nearly all actives have a fitted effect of over 55% in size
#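 Viability of NIH 3T3 cells after 48 or 72 hr compound treatment at 37 °C was assessed by CellTiter-Glo, with luminescence imaged following a 10 min room-temperature step.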
# GPT2 inhibitor = Primary qHTS assay for inhibitors of Glutamate pyruvate transaminase 2 (GPT2). 100,000 compounds, 0.25% hits. Recombinant GPT2, coupled pyruvate oxidase/HRP Amplex Red fluorescence. Potency, µM (series often up to 57.7 µM), without a hit: top-dose activity change, negative = inhibition, actives largely listed as inhibitors. Alanine aminotransferase 2 (Homo sapiens), Q8TD30. AID 1671188, 2021; further: nearly all actives have a fitted effect of over 60% in size
# Target sequence (Q8TD30 whole entry, looked up): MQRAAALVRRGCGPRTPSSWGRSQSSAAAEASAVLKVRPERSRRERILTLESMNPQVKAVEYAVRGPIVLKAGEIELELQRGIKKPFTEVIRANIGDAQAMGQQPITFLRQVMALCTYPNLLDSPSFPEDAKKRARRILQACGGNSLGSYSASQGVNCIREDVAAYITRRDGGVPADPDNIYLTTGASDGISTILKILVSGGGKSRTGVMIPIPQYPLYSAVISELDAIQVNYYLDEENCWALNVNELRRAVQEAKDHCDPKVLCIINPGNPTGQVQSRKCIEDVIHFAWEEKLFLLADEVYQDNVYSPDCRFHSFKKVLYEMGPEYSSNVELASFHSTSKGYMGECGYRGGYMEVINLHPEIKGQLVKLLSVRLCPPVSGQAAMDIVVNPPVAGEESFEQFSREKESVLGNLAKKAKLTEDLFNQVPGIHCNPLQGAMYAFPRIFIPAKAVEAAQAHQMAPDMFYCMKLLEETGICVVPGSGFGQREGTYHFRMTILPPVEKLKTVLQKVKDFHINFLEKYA
#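 GPT2 10ng/uL, a-KG 250uM, L-Ala 2mM, HEPES pH7.5 + 0.0001% Tween; 30 min RT. Then Amplex mix (PO/HRP/ThPP), 30 min RT dark, fluorescence. AOA 50uM used as positive control.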
# HEK293 tox = Cytotoxic Profiling in HEK 293 Cell Line of Diverse Libraries Using Quantitative High-Throughput Screening | HEK 293 viability, ATP luminescence (CellTiter-Glo), 48-72 h | 94,000 compounds, 6.6% hits | Potency, µM (doses to about 115 µM), without a hit: at the top dose activity change, negative = cytotoxicity, usual class: inhibitors; further: nearly all actives have a fitted effect of over 60% in size
#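 Read-out: CellTiter-Glo ATP luminescence. Cells: HEK 293, 250 cells/well. Exposure: 48 or 72 hr, 37 degree Celsius.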
# hNpr1 antagonist = Natriuretic polypeptide receptor (hNpr1) antagonism - Primary qHTS; Atrial natriuretic peptide receptor 1 (Homo sapiens), P16066; HEK293 hNpr1 GloSensor cGMP, ANP-stimulated luminescence; Potency, µM (titrated, usually from 46.3 µM), for inactives: top-dose activity change, negative = inhibition, usual class: inhibitors; 76,000 compounds, 1.6% hits; calls by dose curve; further: nearly all actives have a fitted effect of over 60% in size
#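 Compound pre-incubated 30 min at room temperature on GloSensor-loaded HEK293 cells stably carrying hNpr1 and the pGS-40F cGMP biosensor. Stimulation uses hNppA at 0.1 nM final; luminescence is taken at baseline and 20 min post-agonist.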
# The depositor's hits bear a star; i = inactive; ? = inconclusive; nt = not tested or not shown; [ ] = another dose, or the depositor's remark. Hits are enriched below; roughly 10% of the tested compounds scored in any of these assays. Unless noted, the call rests on the fitted dose curve; in most records, active means well fitted curve in the direction sought with a large enough effect; inconclusive means small, poorly fitted or top-dose-only effect, or another doubt; inactive means no such curve, though single readings can be large; an effect the other way counts as inactive or inconclusive. On the % scale 0 is the no-effect control and ±100 the full control effect; potency means the concentration at half of the fitted maximal effect.
SMILES,FLuc inh,3T3 cytotox,GPT2 inhibitor,HEK293 tox,hNpr1 antagonist
COc1ccc(S(=O)(=O)N2CCC(Cc3nncn3C)CC2)cc1,i,-4%,i,-14%,1%
COc1ccc(CN2CCNc3cc(-c4ccnc(C)c4)ncc3C2)cc1,?,?,4%[88.5 µM],89µM*,-3%[70.6 µM]
CCNc1ncnc2sc3c(c12)CCN(Cc1ccc[nH]1)C3,i,40µM*,4%,?,-9%
COc1cccc(C(=O)NCCNC(=O)c2cccc(-c3cc(F)ccc3OC)c2)c1,nt,45µM*,3%,?,nt
CNC(=O)[C@H]1CN(C(=O)CO)[C@]2(C)C(=O)N(CC3CC3)c3ccccc3[C@H]12,nt,?,-12%[27.3 µM],-14%[57.5 µM],nt
O=C(NCc1ccccc1)N1CCC[C@H](n2c(=O)n(CC3CC3)c3cccnc32)C1,i,-24%,?,-28%,-4%
O=C(c1ccccn1)N1CCCC(CN2CCCC2)CC1 (configuration not stated),i,i,1%,i,-1%
O=C(NCc1ccccc1)c1ccc2c(c1)n(Cc1ccc(F)cc1)c(=O)c1ccnn12,i,32µM*,i,28µM*,0%
COc1ccccc1CN1Cc2[nH]cnc2C[C@H]1c1nc(-c2cccc(C)c2)no1,i,71µM*,-1%[88.5 µM],63µM*,-26%[70.6 µM]
CC(C)C[C@@H]1N[C@H](C(=O)NCC2CC2)Cc2cn(Cc3ccccn3)c3cccc1c23,i,40µM*,i,45µM*,-18%[70.6 µM]
O=C(Nc1ccccc1)N1CCCC(c2nc(C3CCOCC3)no2)C1 (configuration not stated),i,-3%,i,-5%,-2%
CCOc1ccccc1NC(=O)N1CCCC(c2noc(COc3ccccc3)n2)C1 (configuration not stated),i,?,i,?,-14%
CNC(=O)c1cc(-c2ccc([S+](C)(=O)[O-])cc2)cc2c1OCCN2Cc1cccnc1,i,8.9µM*,?,-23%[172 µM],-4%[70.6 µM]
Cc1ccccc1N1CCN(C(=O)c2ccc(Cn3ccn4nc5c(c4c3=O)CCCC5)cc2)CC1,i,?,1%,20µM*,-28%
Cc1nn(-c2ccc(C(F)(F)F)cc2)c(C)c1[C@@H]1C=C[C@@H](NC(=O)c2cccnc2)C1,?,28µM*,-9%[88.5 µM],?,-26%[70.6 µM]
O=[S+]1([O-])[C@@H](c2ccccc2)[C@H](COCc2ccccc2)CN1c1ccccc1,nt,?,nt,-29%,nt
CC(C)(Oc1nn(CCN2CCOCC2)c2ccccc12)C(=O)NCc1ccccc1,i,-12%[138 µM],-16%[88.5 µM],?,-11%[70.6 µM]
COc1ccc(-c2ccc3ncc(Nc4cccnc4OC)n3n2)cc1OC,i,-82%[138 µM],?,14µM*,-1%[70.6 µM]
Clc1cc(NCc2ccccc2Cl)n2nccc2n1,i,20µM*,-12%[88.5 µM],?,?
O=c1c2nc(Nc3cccc(F)c3)ccc2ncn1-c1cccnc1,i,?,4%[88.5 µM],?,?
COCCN(C)C(=O)C(C)(C)Oc1nn(Cc2cccc(Cl)c2)c2ccccc12,i,79µM*,-8%[88.5 µM],89µM*,-22%[70.6 µM]
O=C(NCc1ccccc1Cl)C1CCN(Cc2ccccc2-c2ccccc2F)CC1,nt,45µM*,nt,?,nt
CCCOc1ccccc1C(C)Nc1nc(-c2cccnc2)nc2c1CNC2 (configuration not stated),i,?,-5%,79µM*,-29%
Cc1ccc(-c2ncc(C(=O)Nc3ccc(F)cc3C)c(-c3ccncc3)n2)cc1,i,22µM*,0%,40µM*,-3%
Cc1ccc(C(=O)NC2CCN(c3cn[nH]c(=O)c3)CC2)cc1C,i,-11%,2%,-3%,2%
SMILES,FLuc inh,3T3 cytotox,GPT2 inhibitor,HEK293 tox,hNpr1 antagonist
O=C(Nc1cccc(-c2nnc3n2CCCC3)c1)c1ccc2ccccc2n1,?,-23%,i,?,2%
CN(C)c1cccc(C(=O)N2CCC3(CC2)N=C(c2cccc(Br)c2)NO3)c1,i,?,-22%,?,1%
COc1ccc(C(=O)Nc2ccc([C@@H](O)[C@H]3COCC(=O)N3CC3CCCCC3)cc2)cc1,i,?,1%,35µM*,-19%
O=[S+]1([O-])NC2(CCCN(Cc3ccccc3C(F)(F)F)C2)CNc2ccccc21 (configuration not stated),i,?,-1%,45µM*,-29%
CN1CCN(C(=O)c2ccnc(-c3nnc4ccc(N(C)c5ccccc5)nn34)c2)CC1,i,10µM*,-21%[88.5 µM],-2%[172 µM],4%[70.6 µM]
O=C1c2cnc(-c3cccc(CO)c3)nc2OCCN1Cc1ccccc1,18µM*,?,-5%[88.5 µM],?,-14%[70.6 µM]
COc1ccc(-n2c(=O)c3c(n2Cc2ccccc2)CN(C(C)=O)CC3)cc1,i,?,-12%[88.5 µM],3%[172 µM],5%[70.6 µM]
COc1cccc(NC(=O)C2(C)CCc3cnc(NCc4ccccc4)nc32)c1 (configuration not stated),i,?,-10%[88.5 µM],71µM*,-24%[70.6 µM]
O=C(C1CCOCC1)N1CCc2c(n(Cc3ccccc3)n(-c3ccccc3)c2=O)C1,i,100µM*,-1%[88.5 µM],4%[172 µM],-1%[70.6 µM]
COc1cccc(-c2cn3cc(C(=O)NC4CCCCCC4)nc3s2)c1,nt,?,i,?,nt
COCC(=O)N1CCN(c2nccc(Nc3ccc(OC)cc3)n2)CC1,nt,?,i,?,nt
O=C1Nc2ccccc2C12CN(Cc1ccc(F)cc1)C2,nt,-17%[138 µM],1%[88.5 µM],?,nt
Cc1ccc(CN2CCCn3nc(C)c(-c4ccccc4-c4ccccc4)c32)o1,i,45µM*,-13%[88.5 µM],?,?
O=C(NCc1ccncc1)c1ccc(Cn2ccn3nc4c(c3c2=O)CCCC4)cc1,i,?,i,?,-16%
Cc1cc(C)cc(-c2ccc(CN3CCCC3C(=O)N3CCC(c4ccccc4)CC3)cc2)c1 (configuration not stated),nt,?,i,?,nt
